Measurements: PubChem BioAssay (NCI)
Compounds without any hit were thinned out: in the full panel of roughly 79,000, 15% have a hit. Calls of active or inactive are those of the source. Rule as the data show it: active = growth inhibition above about 70%; inactive = the rest.

Columns and labels:
[1] = NCI Yeast Anticancer Drug Screen. Data for the rad52 strain (AID 147);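 also: 0% = growth of vehicle-treated control cultures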; conditions: S. cerevisiae rad52 mutant growth inhibition, stronger effect = higher value
How it was run: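 Yeast strain carrying a DNA damage repair alteration was exposed to test compounds. Growth inhibition was measured relative to vehicle-treated controls.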

[2] = NCI Yeast Anticancer Drug Screen. Data for the wt1 strain (AID 149);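 also: 0% = growth of vehicle-treated wt1 cultures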; conditions: S. cerevisiae wt1 strain (SPY 50644) growth inhibition, stronger effect = higher value
How it was run: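 wt1 strain grown with compound or vehicle; inhibition taken from the growth difference.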

[3] = NCI Yeast Anticancer Drug Screen. Data for the rad50EPP+ strain (AID 151);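 also: 0% = growth of vehicle-treated control cultures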; conditions: S. cerevisiae rad50 mutant strain, stronger effect = higher value
How it was run: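 Yeast strain carrying rad50 alteration (rad50EPP+) exposed to compounds; growth inhibition measured relative to vehicle-treated controls.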

[4] = NCI Yeast Anticancer Drug Screen. Data for the mgt1 strain (AID 153); conditions: S. cerevisiae mgt1 mutant growth inhibition, stronger effect = higher value
How it was run: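 Yeast mgt1 strain (DNA repair/cell-cycle alteration panel) exposed to compounds; growth inhibition measured relative to vehicle-treated controls.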

[5] = NCI Yeast Anticancer Drug Screen. Data for the rad50 strain (AID 155);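 also: 0% = growth of vehicle-only cultures of the same strain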; conditions: S. cerevisiae rad50 strain growth inhibition, stronger effect = higher value
How it was run: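 DNA repair mutant yeast, compound exposure, growth read-out; inhibition is taken relative to vehicle.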

[6] = NCI Yeast Anticancer Drug Screen. Data for the mec2-1 strain (AID 157); conditions: S. cerevisiae mec2-1 strain, stronger effect = higher value
How it was run: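 mec2-1 yeast strain, carrying an alteration in DNA damage repair or cell cycle control, was exposed to compounds; growth inhibition was measured relative to vehicle-treated controls.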

[7] = NCI Yeast Anticancer Drug Screen. Data for the rad14 strain (AID 159);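 also: 0% = growth of vehicle-treated control cultures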; conditions: S. cerevisiae rad14 strain growth inhibition, stronger effect = higher value
How it was run: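 DNA repair-defective yeast, compound-exposed; % growth inhibition derived by comparison with vehicle-treated controls.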

[8] = NCI Yeast Anticancer Drug Screen. Data for the sgs1 mgt1 strain (AID 161);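 also: 0% = growth of cultures given vehicle only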; conditions: S. cerevisiae sgs1 mgt1 strain, stronger effect = higher value
How it was run: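 Percent growth inhibition was derived by comparing compound-exposed mutant yeast with vehicle-exposed cultures. The strain carries alterations in DNA damage repair.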

[9] = NCI Yeast Anticancer Drug Screen. Data for the CLN2oe strain (AID 163);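 also: 0% = growth of vehicle-only control cultures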; conditions: S. cerevisiae CLN2oe strain, stronger effect = higher value
How it was run: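 Yeast cells carrying a defined cell-cycle control alteration were exposed to test compounds. Growth inhibition was scored against vehicle-treated control cultures.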

[10] = NCI Yeast Anticancer Drug Screen. Data for the cln2 rad14 strain (AID 165);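 also: 0% = growth equal to vehicle treated cultures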; conditions: S. cerevisiae cln2 rad14 strain, stronger effect = higher value
How it was run: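 Yeast carrying cln2 and rad14 alterations (cell cycle control and DNA damage repair) were exposed to compounds. Growth inhibition was measured against vehicle-treated controls.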

[11] = NCI Yeast Anticancer Drug Screen. Data for the bub3 strain (AID 167); conditions: S. cerevisiae bub3 mutant strain, stronger effect = higher value
How it was run: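 In this screen, a yeast mutant lacking normal mitotic checkpoint function is challenged with compound. Relative growth versus vehicle gives the inhibition value.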

[12] = NCI Yeast Anticancer Drug Screen. Data for the wt2 strain (AID 169);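 also: 0% = growth of vehicle-treated yeast cultures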; conditions: S. cerevisiae wt2 strain growth inhibition, stronger effect = higher value
How it was run: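 Yeast cells were exposed to test compounds, and growth inhibition was measured relative to vehicle-treated controls.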

[13] = NCI Yeast Anticancer Drug Screen. Data for the mlh1 strain (AID 171);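 also: 0% = growth of vehicle-treated control cultures of the same strain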; conditions: S. cerevisiae mlh1 strain growth inhibition, stronger effect = higher value
How it was run: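 Yeast carrying a defined genetic alteration in DNA damage repair or cell cycle control were exposed to test compounds. Growth inhibition was measured relative to vehicle-treated controls.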

[14] = NCI Yeast Anticancer Drug Screen. Data for the sgs1 strain (AID 173);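 also: 0% = growth of vehicle-only control cultures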; conditions: S. cerevisiae sgs1 mutant, stronger effect = higher value
How it was run: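 Yeast mutant strains carrying defined defects in DNA damage repair or cell cycle control were exposed to test compounds. Growth inhibition was scored against vehicle-treated controls.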

[15] = NCI Yeast Anticancer Drug Screen. Data for the mlh1 rad18 strain (AID 175); conditions: S. cerevisiae mlh1 rad18 strain growth inhibition, stronger effect = higher value
How it was run: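 Growth inhibition of the yeast strain was measured after compound exposure and expressed relative to vehicle-treated controls. The strain carries defined defects in DNA damage repair.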

[16] = NCI Yeast Anticancer Drug Screen. Data for the rad18 strain (AID 177); conditions: S. cerevisiae rad18 mutant growth inhibition, stronger effect = higher value
How it was run: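 Yeast carrying a defined DNA damage repair alteration were exposed to compounds. Growth inhibition was expressed relative to vehicle-treated controls.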

[17] = at 5.0 µM (retest, dose inferred, filed as 0.5)
[18] = at 50.0 µM (retest, dose inferred, filed as 5.0)

Measured: growth inhibition

Cc1cc(O)c(C(C)C)cc1SC#N
inactive: [1]; at 1.2 µM 2% | [1]; at 3.7 µM -12% | [1]; at 11.0 µM 62% | [1]; at 33.0 µM 34% | [2]; at 1.2 µM -15% | [2]; at 3.7 µM 1% | [2]; at 11.0 µM 43% | [2]; at 33.0 µM 36% | [3]; at 1.2 µM -12% | [3]; at 3.7 µM -5% | [3]; at 11.0 µM 1% | [3]; at 33.0 µM 10% | [4]; at 1.2 µM -3% | [4]; at 3.7 µM -13% | [4]; at 11.0 µM 54% | [4]; at 33.0 µM 40% | [5]; at 1.2 µM -24% | [5]; at 3.7 µM -15% | [5]; at 11.0 µM 67% | [5]; at 33.0 µM 19% | [6]; at 1.2 µM -26% | [6]; at 3.7 µM -25% | [6]; at 11.0 µM 68% | [6]; at 33.0 µM 24% | [7]; at 1.2 µM -4% | [7]; at 3.7 µM 0% | [7]; at 11.0 µM 55% | [7]; at 33.0 µM 46% | [8]; [17] -5% | [9]; at 1.2 µM 12% | [9]; at 3.7 µM -17% | [9]; at 11.0 µM 68% | [9]; at 33.0 µM 54% | [10]; [17] 65% | [11]; at 1.2 µM 3% | [11]; at 3.7 µM 50% | [11]; at 33.0 µM 34% | [12]; at 1.2 µM -11% | [12]; at 3.7 µM -24% | [12]; at 11.0 µM 52% | [12]; at 33.0 µM 36% | [13]; at 1.2 µM -19% | [13]; at 3.7 µM -5% | [13]; at 11.0 µM 58% | [13]; at 33.0 µM 33% | [14]; at 1.2 µM -30% | [14]; at 3.7 µM -24% | [14]; at 11.0 µM 65% | [14]; at 33.0 µM 28% | [16]; at 1.2 µM 12% | [16]; at 3.7 µM 2% | [16]; at 11.0 µM 59% | [16]; at 33.0 µM 40%
active: [1]; at 100.0 µM 98% | [2]; at 100.0 µM 99% | [3]; at 100.0 µM 89% | [4]; at 100.0 µM 99% | [5]; [17] 91% | [5]; [18] 98% | [5]; at 50.0 µM 89.1% | [5]; at 100.0 µM 98% | [6]; [17] 96% | [6]; [18] 99% | [6]; at 50.0 µM 91.1% | [6]; at 100.0 µM 98% | [7]; at 100.0 µM 99% | [8]; [18] 97% | [8]; at 50.0 µM 91.9% | [9]; at 100.0 µM 98% | [10]; [18] 98% | [10]; at 50.0 µM 90.3% | [11]; [17] 72% | [11]; at 11.0 µM 91% | [11]; [18] 98% | [11]; at 50.0 µM 90.5% | [11]; at 100.0 µM 98% | [12]; at 100.0 µM 98% | [13]; at 100.0 µM 98% | [14]; at 100.0 µM 98% | [15]; [17] 81% | [15]; [18] 99% | [15]; at 50.0 µM 89% | [16]; at 100.0 µM 98%
